Assay results from ChEMBL document CHEMBL1961873, “Compounds: GSK PKIS; Assays: Nanosyn kinase panel” (2012).

The molecules below were run against Receptor-type tyrosine-protein kinase FLT3 (Homo sapiens) (UniProt P36888). Conditions: at 1 µM.
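Note: values are mean percent inhibition of FLT3 kinase activity.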

Chain of Receptor-type tyrosine-protein kinase FLT3 (Homo sapiens) (P36888 whole entry): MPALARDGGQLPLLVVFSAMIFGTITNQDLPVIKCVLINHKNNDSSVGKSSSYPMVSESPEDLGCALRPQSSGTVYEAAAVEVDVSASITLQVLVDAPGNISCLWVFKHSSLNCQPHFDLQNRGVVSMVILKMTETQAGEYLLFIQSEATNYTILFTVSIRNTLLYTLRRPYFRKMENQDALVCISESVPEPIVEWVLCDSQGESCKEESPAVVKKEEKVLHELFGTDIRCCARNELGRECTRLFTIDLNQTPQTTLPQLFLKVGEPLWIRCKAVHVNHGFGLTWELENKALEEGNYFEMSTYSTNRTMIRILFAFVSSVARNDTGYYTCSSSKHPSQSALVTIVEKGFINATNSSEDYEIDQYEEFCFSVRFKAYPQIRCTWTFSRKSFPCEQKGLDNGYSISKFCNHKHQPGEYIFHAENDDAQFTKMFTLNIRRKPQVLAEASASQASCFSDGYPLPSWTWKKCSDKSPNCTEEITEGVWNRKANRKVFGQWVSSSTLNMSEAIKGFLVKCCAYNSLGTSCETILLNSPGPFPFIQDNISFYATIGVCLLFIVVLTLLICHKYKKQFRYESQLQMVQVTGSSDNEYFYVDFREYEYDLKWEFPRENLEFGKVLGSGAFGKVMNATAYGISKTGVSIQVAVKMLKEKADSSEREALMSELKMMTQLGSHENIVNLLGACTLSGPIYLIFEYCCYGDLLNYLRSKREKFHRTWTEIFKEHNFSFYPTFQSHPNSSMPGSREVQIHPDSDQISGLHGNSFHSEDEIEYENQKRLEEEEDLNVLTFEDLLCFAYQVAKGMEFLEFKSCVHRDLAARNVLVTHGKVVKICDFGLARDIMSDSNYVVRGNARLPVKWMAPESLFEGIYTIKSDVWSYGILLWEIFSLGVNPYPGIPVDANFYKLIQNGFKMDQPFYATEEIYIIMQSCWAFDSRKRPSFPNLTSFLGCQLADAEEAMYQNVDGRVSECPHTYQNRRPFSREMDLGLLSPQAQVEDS

| Structure (SMILES) | inhibition |
| --- | --- |
| Nc1nccc(-c2c(-c3ccc(F)cc3)ncn2CCCN2CCOCC2)n1 | 3.31% |
| NS(=O)(=O)c1ccc(Nc2cc(-c3cccc(O)c3)n[nH]2)cc1 | 23.2% |
| C[C@@H](Oc1cc(-n2cnc3ccc(OC[C@@H](O)CO)cc32)sc1C(N)=O)c1ccccc1Cl | 5.21% |
| CN1CCN(C(=O)c2ccc(NC(=O)Nc3ccc(N(C)c4ccnc(Nc5ccc(CS(C)(=O)=O)cc5)n4)cc3)cc2)CC1 | 83.9% |
| Nc1nccc(-c2c(-c3ccc(F)cc3)nn3cc(C(F)(F)F)ccc23)n1 | -0.04% |
| COc1cccc(-n2nc(C)c3c(N/N=C(\C)c4ccncc4)ncnc32)c1 | -1.96% |
| CN(C)c1cc2c(Nc3ccc4c(cnn4Cc4ccccc4)c3)ncnc2cn1 | 1.77% |
| CC(C)c1ccc2c(c1)NC(=O)/C2=N/Nc1ccc(S(N)(=O)=O)cc1 | 43.7% |
| COc1cc(Nc2nccc(-c3cnn4ncccc34)n2)cc(OC)c1 | 90.8% |
| NS(=O)(=O)c1cccc(-c2cc3ccncc3cc2OCc2ccccc2)c1 | 2.96% |
| CCS(=O)(=O)c1ccc(OC)c(Nc2nccc(N(C)c3ccc4c(C)n[nH]c4c3)n2)c1 | 6.74% |
| NS(=O)(=O)c1ccc(N/N=C2\C(=O)Nc3ccc(Cl)cc32)cc1 | 66.7% |
| OCc1ccc(-c2nc(-c3ccccn3)c(-c3ccc4c(c3)OCO4)[nH]2)cc1 | 5.93% |
| NC(=O)c1cccc(Nc2nccc(Nc3cccc(F)c3)n2)c1 | 16.5% |
| ON=C1CCc2cc(-c3nc(C4CCNCC4)[nH]c3-c3ccncc3)ccc21 | 0.24% |
| CN(C)C(=O)O[C@H]1CN[C@H](C#Cc2cc3ncnc(Nc4ccc(OCc5cccc(F)c5)c(Cl)c4)c3s2)C1 | 0.66% |
